The list is not random: actives were taken first. Their share in the collection is about 3.8%.
TGFb SMAD3 inh = qHTS for Inhibitors of TGF-b. HepG2 CAGA-GFP TGF-b/SMAD3 reporter, GFP fluorescence, 18 h; TGF-beta stimulated, 500 pg/mL final. AID 588855, 2011. hit rate 1.2% among 410,000. Potency, µM (doses to about 46.1 µM), hits mostly inhibitors; also: nearly all actives have a fitted effect of over 65% in size
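HEPG2 CAGA-GFP, 1000 cells/well; 2 h settle, 37 C; cpd via pin tool; TGF-b 500 pg/mL final; 18 h, 37 C; GFP imaging ex488/em500-530; %Activity normalised to -TGF-b and +DMSO controls; CRC fit, curve class.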
S2 tox = Viability Counterscreen for Primary qHTS for Inhibitors of ATXN expression; S2 cells (HEK-293 line with an ATXN2-luciferase reporter) viability, CellTiter-Fluor protease fluorescence, 24 h; Potency, µM (doses to about 56.7 µM), usual class: cytotoxic; hit rate 0.49% among 400,000; also: nearly all actives have a fitted effect of over 40% in size
HT1080 IDH1KD tx = qHTS for induction of synthetic lethality in tumor cells producing 2HG: qHTS for the HT-1080-IDH1KD cell line; HT-1080 IDH1 knockdown viability, ATP luminescence, 48 h; Potency, µM (top dose mostly 46.1 µM), hits mostly cytotoxic; hit rate 2% among 360,000; AID 686971, 2013
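In this qHTS, HT-1080 cells depleted of IDH1 are exposed for 48 h at 37 °C to compound titrations. Toxicity is scored from CellTiter-Glo luminescence, with DMSO as full viability and medium alone as none.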
HepG2 tox = qHTS for Inhibitors of TGF-b: Cytotox Counterscreen. hit rate 0.76% among 410,000. HepG2 CAGA-GFP viability, ATP luminescence, 18 h. Potency, µM (series often up to 46.1 µM), most hits filed as cytotoxic
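HepG2 CAGA-GFP cells (1000/well, DMEM with 1% FBS) received compound, then TGF-beta at 500 pg/mL final, and were incubated 18 hours at 37 degrees C. Viability was read by CellTiter-Glo luminescence. Media-only wells were set as complete cell-killing and DMSO as no toxicity.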
ATXN2 expr inh = Primary qHTS for Inhibitors of ATXN expression. HEK-293 ATXN2-luciferase reporter, luminescence, 24 h. Potency, µM (highest dose often 57 µM), actives largely listed as inhibitors. AID 1745845, 2022. hit rate 0.72% among 360,000; also: nearly all actives have a fitted effect of over 55% in size
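qHTS (up to 57 uM final) was run with 24 h compound exposure of reporter cells at 37 °C. Each well was multiplexed: SteadyGlo luminescence measured ATXN2-luciferase expression after a fluorogenic Gly-Phe-AFC viability readout (25 uM final).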
HT1080NT lethal = qHTS for induction of synthetic lethality in tumor cells producing 2HG: qHTS for the HT-1080-NT fibrosarcoma cell line; HT-1080-NT fibrosarcoma viability, CellTiter-Glo ATP luminescence, 48 h; Potency, µM (highest dose often 46.1 µM), actives largely listed as cytotoxic; hit rate 1.6% among 360,000;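 also: NT is the 2HG producing partner of a matched IDH1 knockdown line; nearly all actives have a fitted effect of over 55% in size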
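A 48-hour cytotoxicity screen used HT-1080-NT cells plated 2 hours before compound delivery. ATP-based CellTiter-Glo luminescence measured viability, normalized to DMSO and no-cell controls.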
Numbers stand for hits; n = inactive; u = inconclusive; x = not tested or not shown; ! = not confirmed by another sample; [ ] = dose if it differs, or a comment. Calls follow the shape of the dose curve; as a rule, active = well fitted curve in the direction sought with a large enough effect; inconclusive = small, poorly fitted or top-dose-only effect, or another doubt; inactive = no such curve, though single readings can be large; an effect the other way counts as inactive or inconclusive.

SMILES	TGFb SMAD3 inh	S2 tox	HT1080 IDH1KD tx	HepG2 tox	ATXN2 expr inh	HT1080NT lethal
O=C(O)/C=C/c1ccc([N+](=O)[O-])o1	n	n	n	n	n	n
COc1ccccc1C(=O)Nc1ccc2c(c1)CCCN2C(=O)c1ccccc1	n	n	15µM	13µM	n	18µM
CCOC(=O)c1cccc(NS(=O)(=O)c2ccc3[nH]c4c(c3c2)CCCC4)c1	14µM	u	x	n	u	x
C=CCSC(=C(C#N)C#N)c1cc2c([nH]1)CCCC2	u	n	16µM	n	n	16µM
Cc1ccccc1C=Nc1ccccc1C(N)=O	u	n	16.4µM	n	n	16.4µM
OC1(c2ccc(Br)cc2)CCN(Cc2cccc(Br)c2)CC1	u	n	n	11µM	x	n
CC(=O)c1ccc(Nc2cc(C)nc3ccc(C)cc23)cc1	n	u	u	n	n	21µM
COc1ccc(C(=O)N2CCN(c3cccc(Cl)c3)CC2)c(OC)c1	n	n	u	n	n	15µM
Nc1ccccc1Oc1ccc2ccccc2c1	16µM	n	n	n	x	n
CSc1ccccc1NC(=O)CCS(=O)(=O)c1nc(-c2ccc3c(c2)OCO3)cc(C(F)(F)F)n1	15.8µM	x	x	n	x	x
Cn1nc(Cc2cccc3ccccc23)c(C#N)c1N	n	n	x	n	n	x
CC1CC1C(=O)N1CCN(S(=O)(=O)c2cc(C(F)(F)F)cc(C(F)(F)F)c2)CC1 (configuration not stated)	14.1µM	n	n	n	u	n[9.24 µM]
CCOC(=O)c1ccc(NC(=O)Cn2nc(C)c3ccccc3c2=O)cc1	n	n	n	n	n	n
COc1ccccc1-c1nc(-c2ccccn2)no1	n	n	23.1µM	n	u	20.6µM
CCc1ccc(CNC(=O)C2CCCN(c3nn4cc(-c5ccc(F)cc5)nc4s3)C2)cc1 (configuration not stated)	n	x	x	n	x	x
COc1cc2c(cc1OC)C(C)N(C(=O)c1nccnc1C(=O)O)CC2 (configuration not stated)	n	n	n	n	n	n
Cc1cccc(-n2c3nc(=O)[nH]c(=O)c-3cc3cc([N+](=O)[O-])ccc32)c1	u	u	u	n	n	u
Cn1nnnc1SCCCNCc1cc(Br)ccc1OCc1ccccc1	u	u	x	n	n	x
OCc1ccc2c(c1)c(-c1ccc3c(c1)OCCO3)c(-c1ccccc1)n2-c1ccccc1	20µM	u	n	n	u	u
CC(C)C(N)c1csc(NC(=O)Nc2cccc(C(F)(F)F)c2)n1 (configuration not stated)	u	x	23µM	n	u	21µM
Cc1nc2c(=O)n(C)c(=O)n(C)c2nc1Cl	7.1µM	30µM	5.8µM	11µM	u	9.2µM
Cc1cc(/C=C2\SC(=Nc3ccccc3)NC2=O)c(C)n1-c1ccc(S(N)(=O)=O)cc1	13µM	n	5.2µM	n	u	7.3µM
Cc1cc(C)c2c(c1)OC(=O)CC2c1ccc2c(c1)OCO2 (configuration not stated)	n	n	n	n	n	n
Fc1cccc(-c2nc(-c3ccncc3)no2)c1	u	u	x	n	n	x
CCSc1ncc(Cl)c(C(=O)Nc2ccc(S(=O)(=O)N(C)c3ccccc3)cc2)n1	n	n	x	n	n	x
CN(C(=O)C=Cc1ccccc1)c1ccccc1	n	n	n	n	n	n
COc1cc(-c2cc3nc(NCCOc4ccccc4)ccn3n2)cc(OC)c1OC	u	u	9.2µM	n	u	21µM
O=C1[C@H](Cc2ccccc2)NC/C=C\C[C@@H](c2ccc(Cl)cc2)N1Cc1ccccc1	u	x	x	8.9µM	x	x

High-throughput results from PubChem.
